# Pf growth 96h: P. falciparum growth inhibition at 96 hours; P. falciparum luciferase reporter growth, 96 h; Potency, µM (highest dose often 28.7 µM), inactives show at the top dose activity change, negative = inhibition, hits mostly inhibitors; actives 6.9% (n = 320,000); AID 504834; also: potency is read from the fitted curve at half-maximal effect; % is scaled to controls: 0 for no effect and ±100 for the full control effect
#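 Cell-based qHTS: luciferase-tagged P. falciparum in erythrocytes (2% hematocrit, 0.05% parasitemia final) incubated with compounds for 96 hours, 37 C, 5% CO2; luciferase detection reagent then added and luminescence measured.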
# Cycloheximide cs: counter-screen hit for Shiga toxin inhibitors, cycloheximide | cell reporter, cycloheximide protein synthesis inhibition counterscreen | max response, % | actives 12% (n = 300,000) | AID 2314; in the data active = max response mostly above about 13%, no sharp cut-off; inactive = mostly below about 14%; also: read at 38.3 µM for the half of the compounds with a filed dose; 0% is about no effect
# NS1 function inh: blocks influenza NS1 protein function | Potency, µM (titrated, usually from 46.1 µM), inactives show at the top dose activity, positive = more growth | actives 0.4% (n = 270,000) | AID 2326; calls by dose curve; also: potency is read from the fitted curve at half-maximal effect; actives are rising curves; nearly all actives have a fitted effect of over 50% in size
#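 In this qHTS, NS1 from influenza A is expressed in budding yeast, where it slows growth. Cells are switched from glucose to 2% galactose medium (pH 6.0, -URA), treated with compound, and growth recovery is read at OD600.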
# Pf growth 48h: P. falciparum growth inhibition at 48 hours (one generation) | Potency, µM (titrated, usually from 28.7 µM), for the others: at the highest dose activity change, negative = inhibition, hits mostly inhibitors | actives 5.9% (n = 310,000) | P. falciparum luciferase growth in erythrocytes, 48 h | AID 504832; also: potency is read from the fitted curve at half-maximal effect; % is scaled to controls: 0 for no effect and ±100 for the full control effect
#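 First compound was added to culture medium, then infected red cells at 0.1% parasitemia and 2% hematocrit (final). After incubation at 37 C under 5% CO2, luciferase detection reagent was dispensed and light output recorded.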
# SARS PLP yeast: inhibitors of SARS-CoV papain-like protease in yeast; S. cerevisiae expressing SARS-CoV PLpro, growth rescue; Potency, µM (titrated, usually from 32.9 µM), inactives show at the highest dose activity, positive = growth rescue, usual class: activators; actives 0.19% (n = 330,000); calls by dose curve; also: potency is read from the fitted curve at half-maximal effect; 0% is about no effect; nearly all actives have a fitted effect of over 55% in size
# Shiga toxin inh: Shiga toxin inhibition. Vero cells, Shiga toxin protein synthesis inhibition reporter. inhibition, % at 38.7 µM. actives 9.2% (n = 290,000); in the data active = inhibition mostly above about 28%, no sharp cut-off; inactive = mostly below about 43%; also: 0% is about no effect
# Numbers without * were called inactive; i = inactive; ? = inconclusive; nt = not tested or not shown; [ ] = another dose, or the depositor's remark. Shown are actives, neighbours in structure and some others; about 21% of the full set was active somewhere. Unless noted, calls follow the shape of the dose curve; as a rule, active = well fitted inhibition curve with a large enough effect; inconclusive = small, poorly fitted or top-dose-only effect, or another doubt; inactive = no such curve, though single readings can be large or run the other way.
SMILES,Pf growth 96h,Cycloheximide cs,NS1 function inh,Pf growth 48h,SARS PLP yeast,Shiga toxin inh
Oc1ccc(/C=C/c2ccnc3ccccc23)cc1,-102.8%,110.9*,-2.6%,?,-2.0%,108.6*
CCOC(=O)c1c(S(=O)(=O)N2CCN(C)CC2)c(C)n(C)c1C,?,-1.8,3.0%,12.0%,-0.3%,-13.5
COc1ccccc1CNC(=O)C1=CCN(S(=O)(=O)c2ccc(C)cc2)CC1,-25.8%,-2.6,-5.7%,-15.9%,-1.0%,-8.2
Cc1ccc(C)c(OCc2cc(C(=O)N3CCOCC3)no2)c1,?,48.6*,-14.8%,36.6%,-4.9%,58.3*
O=C1NC(=O)/C(=C/c2ccc(N3CCOCC3)o2)N1,?,-1.4,1.9%,1.47µM*,0.0%,-11.9
CC(C)c1nc(SCC(=O)Nc2c[nH]c(=O)[nH]c2=O)c2cnn(-c3ccccc3)c2n1,3.0%,-2.9,nt,-17.8%,-1.8%,-3.9
Cc1nn2c(NCCN(C)C)c3c(nc2c1-c1ccccc1)CCCC3,2.08µM*,-1.4,1.8%,?,-0.1%,0.9
CCc1nnc(NC(=O)c2ccc3nc(CC)c(CC)nc3c2)s1,35.9%,6.2,nt,-0.4%,-0.8%,-4.1
COc1ccc(S(=O)(=O)N2CCCC(C(F)(F)F)C2)cc1 (stereo not given),3.8%,0.7,2.3%,0.8%,0.2%,15.5
CCn1c(=O)cc(SCC(=O)N2CCN(C)CC2)c2ccccc21,0.0657µM*,-2.2,-2.4%,nt,4.7%,-12.1
O=C(c1ccccc1)N1CCN(C(=O)c2ccc3c(c2)OCCO3)CC1,19.6%,-0.5,nt,?,-0.7%,-5.9
Cc1ccc(SCC(=O)Nc2nccs2)cc1,37.8%,42.5*,-1.9%,38.4%,-1.9%,70.9*
CC(=O)c1ccc(S(=O)(=O)N2CCNC(=O)C2)cc1,nt,nt,nt,nt,4.9%,nt
CCN(CC)c1ccc(/C=C/c2cccc[n+]2C)c(OC)c1,49.7%,-1.7,-36.0%,0.37µM*,-8.6%,-5.1
O=C(/C=C/Nc1ccc(S(=O)(=O)Nc2ncccn2)cc1)c1ccc(Cl)c(Cl)c1,0.0%,-1.1,4.7%,16.5%,?,15.1
C=CCNC(=S)NC(CC(=O)OC)c1ccc2c(c1)OCO2 (stereo not given),17.1%,-2.0,3.5%,2.6%,-0.8%,-6.3
O=C(O)CC(Cc1ccc(Br)cc1)C(=O)O (stereo not given),?,-3.7,6.6%,0.9%,2.5%,-8.1
COc1ccc2cc(C(=O)N3CCCC(Nc4ccc(F)cc4)C3)n(C)c2c1 (stereo not given),5.86µM*,-3.6,-5.3%,-4.1%,-0.1%,-18.4
O=S(=O)(c1ccc(Cl)cc1)N1CCN(c2ncccn2)CC1,i,-1.2,-3.5%,0.0%,1.1%,-6.6
Cc1cc(C)nc(Nc2cccc(Cl)c2)n1,14.9%,15.1*,-19.9%,33.2%,-10.1%,33.6
COc1cc2c(cc1OC)[C@@H](NC(=O)C(C)C)[C@H](OCc1ccccc1)C2,nt,nt,nt,nt,-1.5%,nt
O=C(c1ccc(F)cc1F)N1CCCc2ccccc21,26.2%,-0.5,-3.7%,-8.4%,-1.2%,-10.4
Cc1nnc(SCC(=O)Nc2nccs2)o1,13.1µM*,3.8,-2.4%,?,6.0%,-28.2
CC(C)CN(CC(C)C)C(=O)C12CCC(C)(C(=O)O1)C2(C)C (stereo not given),-13.3%,-1.3,-3.1%,-26.2%,18.7%,10.4
O=C(CSc1n[nH]c(=O)n1C1CC1)NCc1ccccc1Cl,21.7%,-3.5,6.8%,35.8%,-0.5%,-3.0
SMILES,Pf growth 96h,Cycloheximide cs,NS1 function inh,Pf growth 48h,SARS PLP yeast,Shiga toxin inh
O=C(CSc1nnc(Nc2ccccc2F)s1)NCC1CCCO1 (stereo not given),nt,nt,nt,nt,-2.9%,nt
O=C(Nc1ccc(N2CCOCC2)cc1)c1cc(F)c(F)cc1Cl,10.5%,34.9*,-0.1%,33.1%,-7.0%,55.8*
Cc1ccc(C2CCN(C(=S)Nc3cccc(C)c3)C2)cc1 (stereo not given),-18.8%,20.3*,nt,-25.9%,-11.7%,33.6*
Cc1ccc(C)c(NC(=O)COC(=O)c2ccc3c(c2)OCCO3)c1,?,nt,nt,34.1%,13.3%,nt
CCOC(=O)c1ccc(NC(=S)NCc2ccco2)cc1,-14.7%,13.6,-6.5%,0.0%,-1.8%,63.4*
CC(C)C1C(=O)O[C@@H]2CCN3CC=C(COC(=O)[C@](C)(O)[C@]1(C)O)[C@H]23 (stereo not given in full),nt,-3.1,nt,nt,nt,8.7
COCCN1CCN(Cc2nc(C3(c4ccc(C)cc4)CCCC3)no2)CC1,10.4µM*,5.0,0.7%,38.7%,1.2%,-2.4
CCN(C(=O)COC(=O)c1ccc([N+](=O)[O-])o1)c1cccc2ccccc12,nt,nt,nt,nt,-18.2%,nt
COc1ccc(Cl)cc1C(=O)NNC(=O)C1CCCO1 (stereo not given),29.1%,nt,nt,19.2%,-1.4%,nt
CCOC(=O)c1c(C)[nH]c(-c2csc(C)n2)c1C,82.7%,32.6*,-4.2%,60.3%,-5.9%,62.1*
COc1ccc(N2C(=O)c3ccccc3NC2c2cccnc2)cc1 (stereo not given),112.5%,7.7,nt,56.6%,-1.2%,25.2
O=C(CSc1nc2ccccc2[nH]1)c1c[nH]c2ccccc12,-2.1%,29.2*,1.8%,4.8%,0.1%,71.9*
CN(C)c1ncc(CN2CCC(C(=O)Nc3ccc(-n4cccn4)cc3)CC2)s1,17.3%,-1.3,4.5%,2.62µM*,6.4%,-11.4
O=C(O)CC(c1ccc(F)cc1F)N1Cc2ccccc2C1=O (stereo not given),2.1%,-6.1,-1.9%,?,0.8%,-9.2
Cc1ccc(C(=O)NCC(=O)N2CCCCCCC2)cc1,17.6%,nt,nt,?,-11.7%,nt
CN(C)S(=O)(=O)c1ccc(NC(=O)COC(=O)CC2CC3CCC2C3)cc1 (stereo not given),23.4%,-6.0,0.9%,0.0%,-2.4%,-4.1
Fc1cccc(/C=N/Nc2ccc3ccccc3n2)c1,-6.3%,20.8*,nt,295.7%,1.8%,36.7
COc1ccc(NC(=O)N(C)C[C@H]2Oc3ccc(NS(=O)(=O)c4cccs4)cc3C(=O)N([C@@H](C)CO)C[C@@H]2C)cc1,nt,nt,nt,nt,2.1%,nt
OC(CNC1CCCC1)COc1ccccc1Br (stereo not given),-96.7%,-1.3,11.0%,-102.1%,nt,10.6
CC1CCN(C(=O)c2cc(S(=O)(=O)N3CCOCC3)ccc2N2CCCC2)CC1,5.7%,nt,nt,?,4.4%,nt
COc1cccc(Nc2nc(N)nc(CCl)n2)c1,?,56.8*,0.5%,?,-0.6%,146.0*
COc1ccccc1C1CC(=O)Oc2ccc(C(C)(C)C)cc21 (stereo not given),nt,2.9,nt,nt,-52.0%,i
CC/C(=N\n1nnnc1Nc1ccccc1)c1ccccc1,-18.1%,9.1,-12.2%,10.4µM*,-23.0%,1.4

# High-throughput results as filed in PubChem.
